Experimental data published in ChEMBL document CHEMBL3988442, “University of Dundee, Small-Polar-MMV Screening Library” (2021).
Hit rate of the full screen: of about 48,000 compounds, about 13,000 (27%) showed an effect of 50% or more. This is one part of the list.

Each compound was assayed on Wolbachia pipientis (assay: Anti-Wolbachia Cell-Based Screen). Settings: 5 µM.
Type: functional
Set-up: scale not given: in the data most compounds retested in dose-response had high values
For CNC(=O)[C@@H]1CC[C@@H]2[C@@H](CCN2C(=O)N(C)C)O1, the “Percent Effect” value was -10.15%. CC(c1nc(-c2ccccc2)no1)N1CC(n2cccn2)C1 (centres undefined) was tested, and the “Percent Effect” value was -11.21%. For CN(CCc1cccs1)C1CCCN(Cc2noc(C3CC3)n2)C1 (centres undefined), the “Percent Effect” value was -17.24%. For CCN(CC)C(=O)CCCNC(=O)c1csc(NC2CC2)n1, the “Percent Effect” value was -10.76%. For NC(=O)C1(CCCc2cccnc2)CCCN(c2ncccn2)C1 (centres undefined), the “Percent Effect” value was -4.242%. For CNC(=O)c1nc2c(s1)CCN(C(=O)c1ccccc1)CC2, the “Percent Effect” value was -10.92%. In the case of CC(C)N1C[C@@H](CO)[C@H](c2ccccc2)S1(=O)=O, the “Percent Effect” value is reported as 103.9%. In the case of Cc1cc(C)c(CNC(=O)NCC(O)c2cccc(F)c2)c(=O)[nH]1 (centres undefined), the “Percent Effect” value is reported as 0.6677%. CS(=O)(=O)N1C[C@H](C(=O)Nc2cccnc2)C[C@H]2OCC[C@H]21.O=C(O)C(F)(F)F was tested, and the “Percent Effect” value was -10.82%. In the case of Cc1cccc(SC2CCN(C(=O)CCNS(C)(=O)=O)CC2)c1, the “Percent Effect” value is reported as 90.55%. For CC1CCCCN1S(=O)(=O)NCc1cccnc1OC1CCCC1 (centres undefined), the “Percent Effect” value was 2.179%. For O=C(CCc1ccsc1)NS(=O)(=O)Cc1ccon1, the “Percent Effect” value was -50.57%. CCS(=O)(=O)N1CCC2(CC1)CN(c1cccnc1)C(=O)CO2.O=C(O)C(F)(F)F was tested, and the “Percent Effect” value was 93.05%. COc1cccc(S(=O)(=O)N2CCN(C)[C@@H]3CS(=O)(=O)C[C@@H]32)c1 was tested, and the “Percent Effect” value was 0.7716%. For CCn1cc(NC(=O)NCC(c2cccc(F)c2)N(C)C)cn1 (centres undefined), the “Percent Effect” value was 0.3988%. CC(C)c1nc(C(=O)N2CCCC(n3cncn3)C2)c[nH]1 (centres undefined) was tested, and the “Percent Effect” value was 7.683%. For CN(CCc1noc(C2CC2)n1)C(=O)CCc1cc2n(n1)CCCNC2, the “Percent Effect” value was 5.558%. For O=C(NCCNC(=O)C1CCN(c2ncccn2)CC1)c1ccoc1, the “Percent Effect” value was -1.676%. Cc1nc(C)n(CCCNc2ncnc(C)c2C)n1 was tested, and the “Percent Effect” value was -4.271%. O=C1CO[C@@H]2CN(S(=O)(=O)c3ccccc3)C[C@H]2N1CC1CC1 was tested, and the “Percent Effect” value was -2.601%. In the case of CCn1cc(S(=O)(=O)Nc2ccc3[nH]c(C4CCC4)nc3c2)cn1, the “Percent Effect” value is reported as -33.9%. Cn1cc(C(=O)N2CCCCC2CCc2ccccc2)cn1 (centres undefined) was tested, and the “Percent Effect” value was -0.576%. For CC(C1CCN(Cc2c(Cl)cncc2Cl)CC1)N1CCOCC1 (centres undefined), the “Percent Effect” value was 1.146%. For CC/N=c1\nc(NCC)nc2n1C(O)(Nc1ccc(C)cc1C)CS2 (centres undefined), the “Percent Effect” value was 134.3%. O=C(c1ncc[nH]1)N1CCC(n2cc(-c3cccc(Cl)c3)nn2)CC1 was tested, and the “Percent Effect” value was -7.325%. CC(C)c1nnc2n1CCN(C(=O)c1ccc(OCC(N)=O)cc1)C2 was tested, and the “Percent Effect” value was -11.93%. For Cc1ccc(C(=O)O)cc1-c1cccc(C(C)N(C)C)c1 (centres undefined), the “Percent Effect” value was -7.98%. With O=C(CN1CCCCCC1)N1CCc2nnc(C3CCCNC3)n2CC1 (centres undefined) the “Percent Effect” value was 109%. In the case of Cn1c2c(ccc1=O)CC(NC(=O)c1ccsc1)CC2 (centres undefined), the “Percent Effect” value is reported as 116.4%. With O=C(NC1CCCC1)c1n[nH]c2c1CNCC2 the “Percent Effect” value was -11.08%. With O=C(C1CCCCC1)N1CCN(Cc2nc(-c3ccco3)no2)CC1 the “Percent Effect” value was 98.36%. For CO[C@H]1CN(S(=O)(=O)c2cn(C)cn2)[C@@H]2CCCO[C@H]12, the “Percent Effect” value was -0.7123%. With N#Cc1cccc(N2CCCC3(CN(C(=O)c4ccc[nH]4)CCO3)C2)c1 (centres undefined) the “Percent Effect” value was -1.292%. With c1cc(C2CCCN2Cc2nnnn2C2CC2)cs1 (centres undefined) the “Percent Effect” value was -19.47%. In the case of Cc1cc(NCCS(C)(=O)=O)nc2ccccc12, the “Percent Effect” value is reported as 2.58%. Cn1cc(C(=O)N2CC[C@@H]3[C@@H]2CCN3Cc2ccccc2)cn1.O=C(O)C(F)(F)F was tested, and the “Percent Effect” value was -15.71%. With Cn1ccnc1CN1CCOC(C)(C(=O)N2CCOCC2)C1 (centres undefined) the “Percent Effect” value was 108.3%. C[C@H](c1ccc(Cl)cc1)n1c(C2CC2)n[nH]c1=O was tested, and the “Percent Effect” value was -27.24%. With CCOC(=O)CC1CCCCN1C(=O)c1cnc(C)cn1 (centres undefined) the “Percent Effect” value was 6.285%. With O=C(OCc1cc(=O)n2cc(Br)ccc2n1)c1ccc2c(c1)OCO2 the “Percent Effect” value was 110.5%. For Cc1nn(C)cc1S(=O)(=O)N[C@@H]1CCC[C@@H](N2CCCC2)[C@@H]1O, the “Percent Effect” value was 95.33%. For COc1ccccc1-c1nnc([C@H]2CCN(C(=O)C3CC3)C2)o1, the “Percent Effect” value was -2.817%. For COc1cccc(C2C3=C(COC3=O)Nc3[nH]nc(C)c32)c1O (centres undefined), the “Percent Effect” value was 0.9958%. With CN(C)C(=O)N1C[C@H]2CCC[C@@]2(COc2ccccn2)C1.O=C(O)C(F)(F)F the “Percent Effect” value was -14.43%. In the case of CC(C)c1cc(NC(=O)CN2CCc3c(nc(C(C)C)n3C)C2)on1, the “Percent Effect” value is reported as 6.487%. For O=C(C1CC1)N1C[C@@H](F)[C@@H](OCc2nc3cc(F)ccc3[nH]2)C1, the “Percent Effect” value was -13.75%. Cc1nc(-c2ccccc2C)n(CC(=O)NC2CCCC2)n1 was tested, and the “Percent Effect” value was 83.22%. Cc1ccccc1-n1cc(CN(C)C[C@@H]2CCCN3CCCC[C@H]23)cn1 was tested, and the “Percent Effect” value was 9.143%. For COCCN1CCN(c2nc(O)cc(Cc3ccccc3F)n2)CC1, the “Percent Effect” value was 126.9%. With O=C(Cc1cnn(-c2ccccc2)n1)NC(C1CC1)C1CC1 the “Percent Effect” value was -0.6445%. With CN1C(=O)CC(c2ccccc2)C12CCN(c1ncc(F)cn1)CC2 (centres undefined) the “Percent Effect” value was 11.07%. For CC(C)Oc1cccc(Cc2nc3c([nH]2)CCCNC3=O)c1, the “Percent Effect” value was 11.57%. With O=C(CCc1ccc2c(c1)CCO2)Nc1nnn[nH]1 the “Percent Effect” value was 108.2%. O=S(=O)(CC1CCCN1S(=O)(=O)c1cccnc1)c1ccccc1 (centres undefined) was tested, and the “Percent Effect” value was 115.5%. For CCNC(=O)NC(C)(C)C(=O)NCc1cccc(N2CC=CC2)c1, the “Percent Effect” value was 1.796%. With COc1cc(C)nc(N2CCN(C(=O)c3ccc[nH]3)CC2)n1 the “Percent Effect” value was 4.964%. CC(C)n1ccnc1CN1CCCN(C(=O)c2nccnc2N)CC1 was tested, and the “Percent Effect” value was 3.581%. For OCCN(Cc1nc(-c2ccc3c(c2)OCO3)no1)Cc1cccs1, the “Percent Effect” value was 121.2%. With CCS(=O)(=O)N(C)C1CCN(Cn2ccc(-c3ccc(F)cc3)n2)CC1 the “Percent Effect” value was 1.424%. For Cc1ccc(C(=O)N2CCN(CCC(C)(C)C)CC2)c(=O)[nH]1, the “Percent Effect” value was -8.325%. Cc1ccc(CN2CC[C@@H]3[C@@H](CO[C@H]3CN3CCN(C)CC3)C2)cc1.O=C(O)C(F)(F)F.O=C(O)C(F)(F)F.O=C(O)C(F)(F)F was tested, and the “Percent Effect” value was 118.8%. With NC(=O)c1csc(C(=O)N2CCCC(n3cccn3)C2)c1 (centres undefined) the “Percent Effect” value was 118.9%. Cc1cccc(CN2CCn3cc(CNC(=O)CC4CC4)nc3C2)n1 was tested, and the “Percent Effect” value was 3.137%. For Cn1cccc1C(=O)NC1CCN(c2ccc(OC(F)(F)F)cc2)CC1, the “Percent Effect” value was -13.65%. For COCC(=O)N1CCC2(CCN(Cc3ccccn3)CC2)CC1, the “Percent Effect” value was -21.07%. With COc1cccc(OC)c1CN1CC(O)CN(S(C)(=O)=O)CC1=O (centres undefined) the “Percent Effect” value was 127.9%. With CN(C)C(=O)CN1CCOCC2(CCN(CC3CCOCC3)CC2)C1.O=C(O)C(F)(F)F.O=C(O)C(F)(F)F the “Percent Effect” value was 8.025%. With O=C(CN1CCCCCCC1=O)NCc1ccccn1 the “Percent Effect” value was 8.013%. CCCN1CCc2nc(SCc3c(C)cc(C)cc3C)[nH]c(=O)c2C1 was tested, and the “Percent Effect” value was 4.96%. In the case of Cn1nc(CN2CCCC2)c2c1CN(C(=O)c1cccnc1)CC2.O=C(O)C(F)(F)F.O=C(O)C(F)(F)F, the “Percent Effect” value is reported as -3.711%. O=C(CCC(=O)N1CCCC1c1cccs1)N1CCc2sccc2C1 (centres undefined) was tested, and the “Percent Effect” value was 12.25%. With COC(=O)NC1(C(=O)Nc2ccc(-c3cc[nH]n3)cc2)CCCC1 the “Percent Effect” value was -10.93%. CCN1CCn2c(C)cnc2C12CCN(C(=O)COC)CC2.O=C(O)C(F)(F)F.O=C(O)C(F)(F)F was tested, and the “Percent Effect” value was 77.99%. With CCOC(=O)C(CO)NC(=O)CCc1cccc(OC2CCCC2)c1 (centres undefined) the “Percent Effect” value was -6.497%. With CC(=O)N1CCC(n2nccc2-c2cnc(N3CCCC3)nc2)CC1 the “Percent Effect” value was 98.34%. In the case of CN1CCN(Cc2cnn(-c3ccc(F)cc3)c2)[C@H]2CS(=O)(=O)C[C@H]21, the “Percent Effect” value is reported as -6.219%. Cc1noc(Cl)c1CCC(=O)N1CCc2sccc2C1 was tested, and the “Percent Effect” value was 4.589%. With Cc1cc(C(O)CCNC(=O)COc2ccccc2C)c(C)o1 (centres undefined) the “Percent Effect” value was 9.318%. In the case of NS(=O)(=O)Cc1ccc(CNc2cncc(-n3cccn3)n2)cc1, the “Percent Effect” value is reported as 114%. With Cn1ncnc1NS(=O)(=O)c1ccccc1 the “Percent Effect” value was -4.376%. In the case of Cc1ccc(N2CC[C@@H]3[C@@H]2CCN3C(=O)Cc2cccs2)nn1.O=C(O)C(F)(F)F, the “Percent Effect” value is reported as 109.8%. For O=C(C1=CCCC1)N1CCC[C@]2(C[C@@H](OCc3ccccn3)CO2)C1.O=C(O)C(F)(F)F, the “Percent Effect” value was 5.284%. In the case of CC(C)C(=O)N1CCOC2(COCCN(c3ncccn3)C2)C1 (centres undefined), the “Percent Effect” value is reported as 1.497%. In the case of CC(C)(O)CSCCNCc1ccc(Cl)c2cccnc12, the “Percent Effect” value is reported as 7.695%. For CCN(Cc1ccncc1)C1CCCN(Cc2ccc(F)cc2Cl)C1 (centres undefined), the “Percent Effect” value was -7.648%. For O=C(c1ncc[nH]1)N1CCC(Cn2cc(-c3cccc(Cl)c3)nn2)CC1, the “Percent Effect” value was -5.477%. With Cc1cc(N2CCN(c3nc4ccccc4cc3CO)CC2)nc(C)n1 the “Percent Effect” value was 9.089%. For CCc1nc(C2CCCN2CCc2cccs2)no1 (centres undefined), the “Percent Effect” value was -1.558%. NC(=O)C1CCN(CCCc2ccc(C(F)(F)F)cc2)CC1 was tested, and the “Percent Effect” value was 5.084%. In the case of O=C(Nc1nnc(C2CC2)s1)NC1CCN(Cc2ccccc2)C1 (centres undefined), the “Percent Effect” value is reported as -1.377%. Cc1ccccc1Cc1nc(CSc2nnc(N)n2C2CC2)no1 was tested, and the “Percent Effect” value was 8.42%. Cc1ccc2c(c1)CN(C(=O)c1cccnc1)C(CN(C)C)CO2.Cl (centres undefined) was tested, and the “Percent Effect” value was 73.73%. With CCOCC(O)CN1CCN(C(=O)c2cnc3n[nH]c(C)c3c2)CC1 (centres undefined) the “Percent Effect” value was -0.1708%. In the case of Cc1cc2n(n1)CC(CNC1CCN(CCc3ccccc3)CC1)CN2 (centres undefined), the “Percent Effect” value is reported as 3.275%. With CCS(=O)(=O)N1CCC(Nc2c(F)cc(C#N)cc2F)CC1 the “Percent Effect” value was 12.27%. With Cc1cccc(-c2noc(CN3CCCC3Cn3cccn3)n2)c1 (centres undefined) the “Percent Effect” value was 3.964%. For CCN(CC)C(=O)c1ccc(-c2ccsc2)nc1C, the “Percent Effect” value was 7.441%. In the case of Cc1noc(C)c1-c1cccc(C2CN(CC(=O)N(C)C)CCO2)n1.O=CO (centres undefined), the “Percent Effect” value is reported as 138.9%. CN(C)C(=O)N1CC[C@H]2[C@H]1CCN2c1nncs1.O=C(O)C(F)(F)F was tested, and the “Percent Effect” value was -1.539%.
